# From ChEMBL document CHEMBL1961873, “Compounds: GSK PKIS; Assays: Nanosyn kinase panel” (2012)
# Assays:
# [1] = molecular target: 5'-AMP-activated protein kinase catalytic subunit alpha-2 (Homo sapiens) (UniProt P54646); details: at 1 µM
# [2] = molecular target: T1, NUAK family SNF1-like kinase 1 (Homo sapiens) (UniProt O60285); details: at 0.1 µM
# T1 sequence (whole entry): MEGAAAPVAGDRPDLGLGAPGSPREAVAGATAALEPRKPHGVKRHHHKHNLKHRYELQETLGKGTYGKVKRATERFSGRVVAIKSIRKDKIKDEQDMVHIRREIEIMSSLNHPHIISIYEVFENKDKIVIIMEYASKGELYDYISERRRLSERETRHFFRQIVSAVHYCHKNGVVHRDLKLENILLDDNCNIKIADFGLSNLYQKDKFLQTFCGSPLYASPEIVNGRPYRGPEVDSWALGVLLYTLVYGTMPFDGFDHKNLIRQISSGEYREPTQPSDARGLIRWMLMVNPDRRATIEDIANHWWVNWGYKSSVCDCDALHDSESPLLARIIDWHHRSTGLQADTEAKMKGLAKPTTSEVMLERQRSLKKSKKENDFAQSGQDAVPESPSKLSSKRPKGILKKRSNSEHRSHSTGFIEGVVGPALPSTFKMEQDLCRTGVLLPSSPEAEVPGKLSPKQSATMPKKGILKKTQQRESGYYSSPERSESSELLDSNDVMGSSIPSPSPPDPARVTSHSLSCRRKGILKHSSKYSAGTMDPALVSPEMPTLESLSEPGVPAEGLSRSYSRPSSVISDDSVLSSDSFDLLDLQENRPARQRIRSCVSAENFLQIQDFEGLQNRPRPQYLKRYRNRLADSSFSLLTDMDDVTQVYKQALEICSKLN
# [3] = molecular target: T2, Serine/threonine-protein kinase BRSK1 (Homo sapiens) (UniProt Q8TDC3); details: at 0.1 µM
# T2 sequence (whole entry): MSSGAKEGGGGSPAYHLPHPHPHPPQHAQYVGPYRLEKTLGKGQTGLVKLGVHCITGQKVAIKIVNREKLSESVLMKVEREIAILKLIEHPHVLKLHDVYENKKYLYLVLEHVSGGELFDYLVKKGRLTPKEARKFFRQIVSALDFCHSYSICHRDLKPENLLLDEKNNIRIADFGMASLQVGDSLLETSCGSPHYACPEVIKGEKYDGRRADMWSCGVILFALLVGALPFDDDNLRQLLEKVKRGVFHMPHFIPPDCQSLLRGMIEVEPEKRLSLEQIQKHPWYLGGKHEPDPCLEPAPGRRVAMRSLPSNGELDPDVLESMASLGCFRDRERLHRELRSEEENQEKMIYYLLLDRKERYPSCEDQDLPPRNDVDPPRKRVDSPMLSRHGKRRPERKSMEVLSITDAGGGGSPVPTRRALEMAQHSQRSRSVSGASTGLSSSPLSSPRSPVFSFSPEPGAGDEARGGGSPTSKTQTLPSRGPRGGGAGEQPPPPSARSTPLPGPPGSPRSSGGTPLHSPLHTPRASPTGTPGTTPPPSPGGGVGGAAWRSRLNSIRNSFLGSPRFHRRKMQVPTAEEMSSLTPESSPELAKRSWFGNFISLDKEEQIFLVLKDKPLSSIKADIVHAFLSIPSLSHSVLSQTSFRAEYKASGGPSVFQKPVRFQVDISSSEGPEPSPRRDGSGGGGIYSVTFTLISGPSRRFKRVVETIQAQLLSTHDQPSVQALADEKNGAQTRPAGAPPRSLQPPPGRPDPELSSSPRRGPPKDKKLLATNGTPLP
# [4] = molecular target: T2, Serine/threonine-protein kinase BRSK1 (Homo sapiens); details: at 1 µM
# [5] = molecular target: T3, Serine/threonine-protein kinase BRSK2 (Homo sapiens) (UniProt Q8IWQ3); details: at 0.1 µM
# T3 sequence (whole entry): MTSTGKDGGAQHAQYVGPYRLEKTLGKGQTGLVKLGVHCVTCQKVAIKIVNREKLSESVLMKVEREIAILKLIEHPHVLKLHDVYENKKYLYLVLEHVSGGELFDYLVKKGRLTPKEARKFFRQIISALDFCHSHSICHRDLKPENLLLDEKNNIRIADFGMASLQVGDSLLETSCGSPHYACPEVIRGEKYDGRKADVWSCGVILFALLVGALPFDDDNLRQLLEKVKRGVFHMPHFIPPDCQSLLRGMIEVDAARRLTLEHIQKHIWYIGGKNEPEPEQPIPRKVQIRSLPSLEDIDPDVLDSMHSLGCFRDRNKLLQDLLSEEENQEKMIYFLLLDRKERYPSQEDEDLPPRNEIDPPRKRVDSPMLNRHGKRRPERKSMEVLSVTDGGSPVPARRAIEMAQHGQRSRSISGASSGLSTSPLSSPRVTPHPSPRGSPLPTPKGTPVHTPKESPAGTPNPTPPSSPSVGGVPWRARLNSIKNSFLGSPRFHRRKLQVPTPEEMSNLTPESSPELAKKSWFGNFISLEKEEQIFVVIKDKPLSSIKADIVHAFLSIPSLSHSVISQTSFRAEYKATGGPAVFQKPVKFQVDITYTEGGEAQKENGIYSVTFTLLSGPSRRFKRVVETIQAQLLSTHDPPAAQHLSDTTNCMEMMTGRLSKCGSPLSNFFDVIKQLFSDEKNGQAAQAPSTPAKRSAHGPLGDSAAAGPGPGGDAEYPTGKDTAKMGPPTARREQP
# [6] = molecular target: T3, Serine/threonine-protein kinase BRSK2 (Homo sapiens); details: at 1 µM
# [7] = molecular target: Calcium/calmodulin-dependent protein kinase type 1D (Homo sapiens) (UniProt Q8IU85); details: at 0.1 µM
# Chain of Calcium/calmodulin-dependent protein kinase type 1D (Homo sapiens) (Q8IU85 whole entry, looked up): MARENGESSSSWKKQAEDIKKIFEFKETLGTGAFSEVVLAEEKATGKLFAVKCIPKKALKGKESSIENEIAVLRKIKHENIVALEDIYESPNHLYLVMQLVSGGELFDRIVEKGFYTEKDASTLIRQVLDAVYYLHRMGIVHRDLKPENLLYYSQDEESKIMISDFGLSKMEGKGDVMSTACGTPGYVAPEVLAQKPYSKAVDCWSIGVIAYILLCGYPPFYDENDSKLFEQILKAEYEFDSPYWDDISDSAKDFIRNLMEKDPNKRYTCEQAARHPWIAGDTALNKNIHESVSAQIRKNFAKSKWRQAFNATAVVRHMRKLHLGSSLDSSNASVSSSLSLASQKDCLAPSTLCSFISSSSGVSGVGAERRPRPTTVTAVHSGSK
# [8] = molecular target: Calcium/calmodulin-dependent protein kinase type 1D (Homo sapiens) (UniProt Q8IU85); details: at 1 µM
# [9] = molecular target: Calcium/calmodulin-dependent protein kinase type II subunit alpha (Homo sapiens) (UniProt Q9UQM7); details: at 0.1 µM
# Chain of Calcium/calmodulin-dependent protein kinase type II subunit alpha (Homo sapiens) (Q9UQM7 whole entry): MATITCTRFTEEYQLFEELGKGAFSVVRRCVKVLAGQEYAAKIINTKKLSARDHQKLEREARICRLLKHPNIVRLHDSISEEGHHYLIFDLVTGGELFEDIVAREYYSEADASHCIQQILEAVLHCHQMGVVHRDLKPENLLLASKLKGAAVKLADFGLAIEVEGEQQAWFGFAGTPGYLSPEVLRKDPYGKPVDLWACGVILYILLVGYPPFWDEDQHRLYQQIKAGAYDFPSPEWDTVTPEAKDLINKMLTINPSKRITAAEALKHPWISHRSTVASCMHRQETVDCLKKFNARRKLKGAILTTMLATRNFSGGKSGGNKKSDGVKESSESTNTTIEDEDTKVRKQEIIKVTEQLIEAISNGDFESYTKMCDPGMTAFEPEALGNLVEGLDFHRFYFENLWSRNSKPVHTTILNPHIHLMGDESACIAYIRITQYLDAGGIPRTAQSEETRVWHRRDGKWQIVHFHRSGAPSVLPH
# [10] = molecular target: Calcium/calmodulin-dependent protein kinase type II subunit alpha (Homo sapiens) (UniProt Q9UQM7); details: at 1 µM
# [11] = molecular target: Calcium/calmodulin-dependent protein kinase type II subunit delta (Homo sapiens) (UniProt Q13557); details: at 0.1 µM
# Chain of Calcium/calmodulin-dependent protein kinase type II subunit delta (Homo sapiens) (Q13557 whole entry): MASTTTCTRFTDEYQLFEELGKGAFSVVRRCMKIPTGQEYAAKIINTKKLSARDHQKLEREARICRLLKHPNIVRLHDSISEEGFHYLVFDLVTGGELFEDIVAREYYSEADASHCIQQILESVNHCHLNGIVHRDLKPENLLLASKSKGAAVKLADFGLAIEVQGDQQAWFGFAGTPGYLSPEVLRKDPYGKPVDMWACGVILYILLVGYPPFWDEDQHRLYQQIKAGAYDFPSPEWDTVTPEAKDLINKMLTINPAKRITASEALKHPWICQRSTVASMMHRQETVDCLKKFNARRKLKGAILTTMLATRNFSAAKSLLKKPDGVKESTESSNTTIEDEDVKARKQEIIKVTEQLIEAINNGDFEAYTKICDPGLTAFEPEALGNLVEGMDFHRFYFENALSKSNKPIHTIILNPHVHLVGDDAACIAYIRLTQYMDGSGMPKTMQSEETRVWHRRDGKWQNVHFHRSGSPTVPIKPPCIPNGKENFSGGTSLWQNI
# [12] = molecular target: Calcium/calmodulin-dependent protein kinase type II subunit delta (Homo sapiens) (UniProt Q13557); details: at 1 µM
# [13] = molecular target: T4, Calcium/calmodulin-dependent protein kinase type IV (Homo sapiens) (UniProt Q16566); details: at 0.1 µM
# T4 sequence (whole entry): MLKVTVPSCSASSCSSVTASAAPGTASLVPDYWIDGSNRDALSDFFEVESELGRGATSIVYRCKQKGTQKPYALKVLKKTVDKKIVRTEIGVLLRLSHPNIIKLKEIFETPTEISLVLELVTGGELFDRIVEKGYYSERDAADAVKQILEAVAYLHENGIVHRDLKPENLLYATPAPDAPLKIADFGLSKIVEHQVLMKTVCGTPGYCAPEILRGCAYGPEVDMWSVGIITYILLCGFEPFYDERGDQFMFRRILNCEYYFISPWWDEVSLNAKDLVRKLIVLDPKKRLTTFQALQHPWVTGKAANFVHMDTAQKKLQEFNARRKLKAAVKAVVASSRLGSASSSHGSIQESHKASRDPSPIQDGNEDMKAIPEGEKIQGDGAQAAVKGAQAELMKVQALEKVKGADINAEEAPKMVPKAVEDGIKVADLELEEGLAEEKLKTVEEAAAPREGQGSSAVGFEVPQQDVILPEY
# [14] = molecular target: T4, Calcium/calmodulin-dependent protein kinase type IV (Homo sapiens); details: at 1 µM
# [15] = molecular target: T5, Serine/threonine-protein kinase Chk1 (Homo sapiens) (UniProt O14757); details: at 0.1 µM
# T5 sequence (whole entry): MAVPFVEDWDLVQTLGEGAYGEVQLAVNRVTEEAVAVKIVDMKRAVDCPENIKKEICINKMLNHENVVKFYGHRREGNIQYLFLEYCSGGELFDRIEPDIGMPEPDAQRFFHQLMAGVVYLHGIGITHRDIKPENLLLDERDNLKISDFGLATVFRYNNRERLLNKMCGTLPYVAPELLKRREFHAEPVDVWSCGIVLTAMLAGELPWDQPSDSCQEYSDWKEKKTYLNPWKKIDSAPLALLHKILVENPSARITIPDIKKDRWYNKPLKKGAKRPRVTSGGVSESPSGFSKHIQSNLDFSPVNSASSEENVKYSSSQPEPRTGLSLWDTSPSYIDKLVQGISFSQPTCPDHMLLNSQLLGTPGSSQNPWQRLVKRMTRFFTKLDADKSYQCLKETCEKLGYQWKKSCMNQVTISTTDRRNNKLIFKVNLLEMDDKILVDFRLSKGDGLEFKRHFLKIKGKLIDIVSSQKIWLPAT
# [16] = molecular target: T5, Serine/threonine-protein kinase Chk1 (Homo sapiens); details: at 1 µM
# [17] = molecular target: Serine/threonine-protein kinase Chk2 (Homo sapiens) (UniProt O96017); details: at 0.1 µM
# Chain of Serine/threonine-protein kinase Chk2 (Homo sapiens) (O96017 whole entry): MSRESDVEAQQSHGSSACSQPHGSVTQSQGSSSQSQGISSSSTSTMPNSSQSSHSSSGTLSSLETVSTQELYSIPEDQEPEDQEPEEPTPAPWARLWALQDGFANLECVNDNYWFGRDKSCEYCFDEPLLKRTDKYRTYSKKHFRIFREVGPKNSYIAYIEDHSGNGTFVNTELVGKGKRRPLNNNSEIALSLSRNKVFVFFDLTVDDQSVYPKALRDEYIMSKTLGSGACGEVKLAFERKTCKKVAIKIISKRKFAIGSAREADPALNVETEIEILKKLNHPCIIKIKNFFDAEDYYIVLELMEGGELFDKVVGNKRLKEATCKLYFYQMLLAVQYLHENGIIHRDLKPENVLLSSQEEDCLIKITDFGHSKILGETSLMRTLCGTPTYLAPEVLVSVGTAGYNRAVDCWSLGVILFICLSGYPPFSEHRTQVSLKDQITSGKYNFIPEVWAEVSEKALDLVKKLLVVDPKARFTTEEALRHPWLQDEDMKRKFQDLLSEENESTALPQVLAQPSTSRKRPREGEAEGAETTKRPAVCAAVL
# [18] = molecular target: Serine/threonine-protein kinase Chk2 (Homo sapiens) (UniProt O96017); details: at 1 µM
# [19] = molecular target: Death-associated protein kinase 1 (Homo sapiens) (UniProt P53355); details: at 0.1 µM;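 note: reported figure is the mean inhibition of DAPK1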
# Chain of Death-associated protein kinase 1 (Homo sapiens) (P53355 whole entry, looked up): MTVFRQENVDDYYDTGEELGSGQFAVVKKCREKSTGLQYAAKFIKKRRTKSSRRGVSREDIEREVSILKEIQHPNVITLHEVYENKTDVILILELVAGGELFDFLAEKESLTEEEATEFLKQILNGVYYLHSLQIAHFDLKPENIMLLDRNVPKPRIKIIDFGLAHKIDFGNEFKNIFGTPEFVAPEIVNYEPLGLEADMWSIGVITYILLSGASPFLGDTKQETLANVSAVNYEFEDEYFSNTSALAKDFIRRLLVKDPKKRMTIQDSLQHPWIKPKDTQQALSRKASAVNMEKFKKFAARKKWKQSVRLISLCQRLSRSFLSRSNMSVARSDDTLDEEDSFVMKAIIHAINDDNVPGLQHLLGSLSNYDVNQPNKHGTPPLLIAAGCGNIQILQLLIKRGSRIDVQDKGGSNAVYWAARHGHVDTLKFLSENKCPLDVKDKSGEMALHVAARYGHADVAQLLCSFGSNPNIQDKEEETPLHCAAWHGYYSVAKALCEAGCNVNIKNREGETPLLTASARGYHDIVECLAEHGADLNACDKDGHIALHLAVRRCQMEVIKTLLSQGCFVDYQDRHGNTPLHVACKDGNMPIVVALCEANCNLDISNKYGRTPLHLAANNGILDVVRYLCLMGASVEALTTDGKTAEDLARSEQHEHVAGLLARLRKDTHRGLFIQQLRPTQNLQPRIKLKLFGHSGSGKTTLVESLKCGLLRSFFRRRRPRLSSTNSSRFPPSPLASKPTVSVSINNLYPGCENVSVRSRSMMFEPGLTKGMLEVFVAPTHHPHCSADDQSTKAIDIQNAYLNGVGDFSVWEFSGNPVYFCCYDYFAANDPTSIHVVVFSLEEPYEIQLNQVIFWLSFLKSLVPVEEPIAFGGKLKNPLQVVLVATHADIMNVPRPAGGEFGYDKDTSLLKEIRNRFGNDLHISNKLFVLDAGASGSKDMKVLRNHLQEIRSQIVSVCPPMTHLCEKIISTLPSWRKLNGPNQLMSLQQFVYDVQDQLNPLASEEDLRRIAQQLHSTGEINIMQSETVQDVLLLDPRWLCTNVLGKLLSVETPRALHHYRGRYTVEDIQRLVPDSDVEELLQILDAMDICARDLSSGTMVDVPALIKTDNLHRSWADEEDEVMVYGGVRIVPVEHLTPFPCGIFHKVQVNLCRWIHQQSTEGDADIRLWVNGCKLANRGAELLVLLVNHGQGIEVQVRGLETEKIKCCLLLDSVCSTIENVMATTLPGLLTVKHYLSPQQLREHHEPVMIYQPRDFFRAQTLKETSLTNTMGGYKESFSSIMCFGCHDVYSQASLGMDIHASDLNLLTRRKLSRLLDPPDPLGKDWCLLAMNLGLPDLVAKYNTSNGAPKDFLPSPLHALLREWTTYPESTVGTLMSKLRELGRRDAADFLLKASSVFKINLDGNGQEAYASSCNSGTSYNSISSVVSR
# [20] = molecular target: T1, NUAK family SNF1-like kinase 1 (Homo sapiens); details: at 1 µM
# Chain of 5'-AMP-activated protein kinase catalytic subunit alpha-2 (Homo sapiens) (P54646 whole entry, looked up): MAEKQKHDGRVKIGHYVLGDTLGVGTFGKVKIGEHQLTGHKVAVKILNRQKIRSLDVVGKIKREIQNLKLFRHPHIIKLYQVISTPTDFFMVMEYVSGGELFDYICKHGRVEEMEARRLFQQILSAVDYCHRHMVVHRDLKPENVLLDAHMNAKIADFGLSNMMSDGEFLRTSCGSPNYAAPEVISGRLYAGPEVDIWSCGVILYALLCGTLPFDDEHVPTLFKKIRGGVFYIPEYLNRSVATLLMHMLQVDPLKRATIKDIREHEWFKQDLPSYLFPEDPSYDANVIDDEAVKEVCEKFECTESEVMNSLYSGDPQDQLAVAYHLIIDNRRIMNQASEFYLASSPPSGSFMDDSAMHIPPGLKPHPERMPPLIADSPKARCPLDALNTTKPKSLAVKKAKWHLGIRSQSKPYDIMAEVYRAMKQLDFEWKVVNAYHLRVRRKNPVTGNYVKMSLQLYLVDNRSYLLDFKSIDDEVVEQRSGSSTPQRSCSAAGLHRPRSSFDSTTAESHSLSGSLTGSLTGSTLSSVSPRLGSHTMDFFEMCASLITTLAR
Compound,inhibition [1],inhibition [2],inhibition [3],inhibition [4],inhibition [5],inhibition [6],inhibition [7],inhibition [8],inhibition [9],inhibition [10],inhibition [11],inhibition [12],inhibition [13],inhibition [14],inhibition [15],inhibition [16],inhibition [17],inhibition [18],inhibition [19],inhibition [20]
N#Cc1c(NC(=O)c2cccc3ccccc23)sc2c1CCCC2,5.58%,1.58%,2.23%,3.56%,1.18%,6.1%,1.08%,2.77%,1.29%,1.93%,2.34%,4.57%,2.05%,1.58%,7.17%,10.4%,6.18%,6.56%,8.89%,
COC(=O)Nc1nc2cc(Oc3ccc(NC(=O)Nc4cccc(C(=O)O)c4)cc3)ccc2[nH]1,2.8%,6.73%,-1.07%,2.91%,2.19%,9.32%,0.59%,-1.87%,1.77%,3.09%,1.92%,1.91%,-1.16%,-2.08%,-3.62%,-0.43%,0.25%,6.26%,1.22%,8%
Nc1nc(-c2ccc3c(c2)C(=Cc2cc(Br)c(O)c(Br)c2)C(=O)N3)cs1,1.63%,3.02%,1.06%,6.62%,0.58%,8.7%,0.31%,9%,-5.57%,-3.05%,-2.31%,-1.31%,-0.65%,-2.75%,3.04%,1.34%,-2.92%,0.55%,0.32%,5.77%
NS(=O)(=O)c1ccc(N/N=C2\C(=O)Nc3ccc(C(=O)NCCc4c[nH]cn4)cc32)cc1,63.6%,54.2%,21.6%,63.5%,34.6%,74.9%,1.24%,3.93%,5.62%,10.6%,8.76%,32.5%,0.01%,0.46%,4.59%,17.2%,4.59%,18.3%,4.26%,83.5%
Cc1cc(O)cc(C)c1/C=C/c1cncc(-c2nn[nH]n2)c1,4.51%,3.07%,3.46%,19.2%,2.49%,13.2%,0.18%,-0.55%,6.31%,3.79%,4.52%,4.7%,-0.07%,-1.05%,-7.2%,2.19%,3.38%,5.57%,3.16%,5.08%
COc1cccc(-n2ncc3c(N/N=C/c4cccc(F)c4)ncnc32)c1,6.48%,3.92%,2.83%,13.7%,2.69%,20.5%,0.51%,1.96%,1.19%,2.7%,2.52%,16.1%,0.94%,1.12%,1.95%,3.28%,1.45%,1.6%,-0.52%,
O=C1NC(=O)C(c2ccccc2Cl)=C1Nc1cccc(O)c1,4.22%,0.82%,1.18%,6.4%,1.63%,8.81%,1.44%,4.28%,3.22%,5.26%,3.96%,11.7%,0.91%,1.07%,-0.11%,1.92%,1.18%,2.39%,3.2%,12.4%
